# Laboratory results taken from PubChem BioAssay.
# Where “and” joins values, the source holds several entries; their conditions need not be identical. Identical values can stand only once. For part of these data: Results with a measured potency or affinity are listed apart. Calls of active or inactive are those of the source.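 How the source made its calls, unless noted: active means at least 20% inhibition of 6-phosphogluconate dehydrogenase activity; inactive means the rest.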 Bridge positions count the residues as written; N and C are the ends. Square brackets hold non-standard residues; d marks the D form. Peptide text beside a SMILES is read from it. * marks the point of attachment. Octanoyl(6-Me) = CCC(C)CCCCC(=O)*; Dab = NCC[CH](N)C(=O)O
# Tests used:
# [1] = polyglutamine-triggered caspase-3 activation inhibitors, cell-based (AID 1583); conditions: polyglutamine-induced caspase-3 activation, cell assay; stronger effect = higher value;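 tested at 10 µM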
# [2] = suppressors of polyQ aggregation in yeast, 75Q-TubU reporter (AID 1593); conditions: Yeast 75Q polyglutamine aggregation reporter
# [3] = rescue of polyQ-huntingtin neuronal dysfunction in worms, whole organism, C. elegans mechanosensory neurons, N-terminal huntingtin (AID 1599); conditions: touch response, stronger effect = higher value
# [4] = inhibitors of mitochondrial cytochrome c release, biochemical, purified mitochondria (AID 1603); conditions: stronger effect = lower value;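 further: mouse liver mitochondria challenged with calcium chloride; signal normalized to the plate average as 100%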
# [5] = inhibitors of polyQ protein aggregation (AID 1604); conditions: polyglutamine-induced protein aggregation inhibition assay; stronger effect = higher value; tested at 2.5 µM
# [6] = enhancers of glutamate uptake in motor neurons, MN-1 cell line (AID 1612); conditions: MN-1 motor neuron cells, stronger effect = higher value;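 further: tested at 1 µM final; 0% = mean of DMSO vehicle wells on each plate; positive means more glutamate uptake than control and negative means less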
# [7] = reducers of polyQ inclusions in PC12 cells, cell-based, NGF-treated PC12, GFPQ80 (AID 1614); conditions: PC12 NGF-treated GFP-polyQ80 inclusion reduction;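 further: lower means fewer inclusions and 0 means no inclusions at all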
# [8] = suppressors of polyglutamine aggregation in yeast, 75Q-TubH (AID 1616); conditions: S. cerevisiae 75Q-TubH polyglutamine aggregation suppression; stronger effect = higher value
# [9] = liver-stage malaria parasite growth inhibition, primary screen, cell-based, HepG2, luciferase luminescence, HepG2 viability (AID 624349; in the data active means parasite load remaining mostly below about 12%, no sharp cut-off; inactive means mostly above about 10%;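 further: 100% = mean of DMSO negative control wells on the same plate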); conditions: P. berghei liver stage in HepG2, luciferase luminescence, concentration not given here; parasite load remaining: stronger effect = lower value; viability: measured here: HepG2 viability without parasites
# [10] = target: 6-phosphogluconate dehydrogenase, decarboxylating (Homo sapiens) (UniProt P52209); assay: 6PGD enzyme inhibitors, primary screen, biochemical, human, recombinant enzyme, NADPH absorbance (AID 1159550); conditions: recombinant 6PGD, NADPH absorbance 341 nm; at 10 µM; stronger effect = higher value
# 6-phosphogluconate dehydrogenase, decarboxylating (Homo sapiens), sequence (P52209 whole entry, looked up): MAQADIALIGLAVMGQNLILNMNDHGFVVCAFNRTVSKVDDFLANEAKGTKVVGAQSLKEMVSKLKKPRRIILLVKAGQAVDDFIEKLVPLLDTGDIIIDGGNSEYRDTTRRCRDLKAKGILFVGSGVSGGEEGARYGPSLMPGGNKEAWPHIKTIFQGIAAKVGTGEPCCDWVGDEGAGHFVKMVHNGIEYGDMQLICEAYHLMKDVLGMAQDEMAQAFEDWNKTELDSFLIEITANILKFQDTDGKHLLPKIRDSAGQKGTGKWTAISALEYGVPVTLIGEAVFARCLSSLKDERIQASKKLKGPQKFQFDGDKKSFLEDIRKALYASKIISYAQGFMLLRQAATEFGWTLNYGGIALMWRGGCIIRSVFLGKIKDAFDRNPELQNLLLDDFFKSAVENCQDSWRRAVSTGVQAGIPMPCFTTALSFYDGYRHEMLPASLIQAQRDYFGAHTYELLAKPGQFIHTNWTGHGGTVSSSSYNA
# [11] = differential killing of epithelial or mesenchymal cells, primary screen, imaging, PC-3E GFP, TEM4-18 mCherry, co-culture (AID 1345086;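 active means compounds killing one labelled cell type while sparing the other, by normalised counts and ratio limits, not self-fluorescent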;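 on all read-outs here: cells exposed to compound for 72 h before imaging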;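 on red/green cell ratio (normalised): normalised mesenchymal count divided by normalised epithelial count so high means epithelial killing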); conditions: imaging cell counts, at 1 µM; for red/green cell ratio (normalised): actives lie on both sides, counts scaled to control wells, 1 = unselective
# [12] = target: NAD(+) hydrolase SARM1 (Homo sapiens) (UniProt Q6SZW1); assay: SARM1 TIR NADase inhibitors, cell lysate, NAD-Glo luminescence (AID 1508614;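 active means compound whose remaining NAD level is above about 45 nM, limit read from the data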); conditions: SAM-TIR HEK293T lysate NADase, at 1 µM, stronger effect = higher value
# NAD(+) hydrolase SARM1 (Homo sapiens), sequence (Q6SZW1 whole entry, looked up, the tested form may be a part): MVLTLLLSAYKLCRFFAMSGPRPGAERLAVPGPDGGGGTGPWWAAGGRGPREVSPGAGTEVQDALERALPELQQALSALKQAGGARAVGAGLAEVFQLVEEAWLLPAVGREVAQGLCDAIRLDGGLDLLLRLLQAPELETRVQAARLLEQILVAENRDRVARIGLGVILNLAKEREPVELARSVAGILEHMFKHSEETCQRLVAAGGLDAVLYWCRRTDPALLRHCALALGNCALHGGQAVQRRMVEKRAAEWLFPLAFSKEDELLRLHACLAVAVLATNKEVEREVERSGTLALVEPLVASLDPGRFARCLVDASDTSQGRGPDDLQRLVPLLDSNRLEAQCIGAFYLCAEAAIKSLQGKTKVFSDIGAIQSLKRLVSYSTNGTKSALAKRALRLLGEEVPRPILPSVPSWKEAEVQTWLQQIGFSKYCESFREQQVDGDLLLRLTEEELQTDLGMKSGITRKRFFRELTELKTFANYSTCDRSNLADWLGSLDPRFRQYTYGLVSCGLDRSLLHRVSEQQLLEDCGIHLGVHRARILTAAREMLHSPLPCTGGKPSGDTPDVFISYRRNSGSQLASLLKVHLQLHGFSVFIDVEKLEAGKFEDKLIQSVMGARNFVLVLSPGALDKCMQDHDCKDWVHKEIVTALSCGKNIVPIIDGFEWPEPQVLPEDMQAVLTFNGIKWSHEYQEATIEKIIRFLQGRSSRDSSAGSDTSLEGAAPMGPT
# [13] = target: Mitogen-activated protein kinase 7 (Homo sapiens) (UniProt Q13164); assay: ERK5 transactivation activators in reporter cells, primary screen, cell-based, HTS (AID 1508626;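 active means luciferase signal above three times the same-plate solvent-only control wells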;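 further: luciferase driven by Gal4-ERK5 fusion binding five Gal4 sites before minimal TATA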); conditions: HeLa Gal4-ERK5 transactivation, 18 h, at 5 µM, stronger effect = higher value
# Mitogen-activated protein kinase 7 (Homo sapiens), sequence (Q13164 whole entry, looked up, the tested form may be a part): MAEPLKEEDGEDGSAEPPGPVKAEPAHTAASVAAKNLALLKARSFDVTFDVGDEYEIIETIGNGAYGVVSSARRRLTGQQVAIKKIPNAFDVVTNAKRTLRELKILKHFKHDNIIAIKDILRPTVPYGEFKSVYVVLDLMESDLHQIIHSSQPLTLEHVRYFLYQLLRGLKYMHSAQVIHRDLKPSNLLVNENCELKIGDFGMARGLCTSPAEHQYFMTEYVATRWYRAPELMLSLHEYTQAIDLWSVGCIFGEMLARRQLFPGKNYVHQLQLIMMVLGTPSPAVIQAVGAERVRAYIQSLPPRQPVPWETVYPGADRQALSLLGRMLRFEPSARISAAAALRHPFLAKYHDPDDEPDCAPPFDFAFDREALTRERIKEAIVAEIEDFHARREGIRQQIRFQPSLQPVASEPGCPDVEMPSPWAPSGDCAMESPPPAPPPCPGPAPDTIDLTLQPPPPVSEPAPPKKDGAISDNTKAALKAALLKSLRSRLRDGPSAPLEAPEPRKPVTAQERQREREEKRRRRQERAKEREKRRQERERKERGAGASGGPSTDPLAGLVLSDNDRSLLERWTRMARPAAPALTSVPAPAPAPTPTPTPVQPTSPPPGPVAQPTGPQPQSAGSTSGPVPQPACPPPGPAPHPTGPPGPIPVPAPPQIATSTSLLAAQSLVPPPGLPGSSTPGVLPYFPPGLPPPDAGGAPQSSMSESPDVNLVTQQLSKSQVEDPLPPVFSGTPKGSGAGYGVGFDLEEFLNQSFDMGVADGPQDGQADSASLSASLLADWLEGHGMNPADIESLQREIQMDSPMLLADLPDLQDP
# [14] = sensitizers of A549 cells to miR-34 induction, primary screen, imaging, A549 dox-inducible miR-34, nuclei and caspase counts (AID 1347080;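 active means compounds whose cell count with miR-34 switched on is under 0.7 times the count with it off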); conditions: A549 miR-34 inducible, Hoechst nuclei count, 48 h
# [15] = circadian clock period modulators, cell-based, LOPAC library, luminescence reporter (AID 2774; call rule not given here;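 further: values are relative to mean of DMSO wells on each plate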); conditions: circadian reporter cells, at 7 µM, actives lie on both sides
# [16] = hESC survival regulators, cell-based (AID 493140; call rule not given here;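 further: cells exposed to compounds for four days before counting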); conditions: human embryonic stem cell survival screen; stronger effect = higher value
# [17] = phospholipid biosynthesis inhibitors in animal cells, primary screen, cell-based, LOPAC library, screen 4 (AID 1347384; call rule not given here); conditions: phospholipid biosynthesis inhibition screen, at 10 µM
# [18] = survival rescue of mitochondrial mutant cells in low glucose, primary screen, MELAS cybrids, Rieske KO mouse fibroblasts, CellTiter-Glo (AID 1508586;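 active means mean z-score across replicates of 1.96 or higher in either the MELAS or the Rieske mutant cell line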;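 further: z relative to plate mean and SD of compound and empty wells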)
# [19] = viability rescue of complex I mutant cybrids, primary screen, cell-based, galactose medium, ATP luminescence (AID 1645843;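 active means z-score of at least 1.8 in each of two replicates, scored against plate mean and spread of sample wells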;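 further: positive z means more ATP and so rescue of galactose-driven cybrid death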); conditions: complex I mutant cybrid cells, 72 h, stronger effect = higher value
# [20] = measured here: epithelial PC-3E GFP cell survival
# [21] = measured here: mesenchymal TEM4-18 mCherry cell survival
# [22] = stronger effect = lower value, cell number ratio, induced over uninduced
# [23] = measured here: relative caspase fold change +Dox/-Dox
# [24] = measured here: total cells with miR-34 induction, stronger effect = lower value
# [25] = measured here: total cells without miR-34 induction
compound,measurement,setting,value
N[C@H](Cc1ccccc1)C(=O)O,inhibition,[1],15.8%
same,score,[2],1.59
same,rescue above control,[3],-4.58
same,cytochrome c release ratio,[4],0.85
same,inhibition of aggregation,[5],56.8%
same,glutamate uptake change,[6],4.25%
same,inclusion score,[7],2
same,aggregation suppression score,[8],1.21
same,parasite load remaining,[9],140% (inactive)
same,viability,[9],87.2%
same,inhibition,[10],6.57% (inactive)
same,red/green cell ratio (normalised),[11],1.1 (inactive)
same,normalised cell number,[11]; [20],0.82
same,normalised cell number,[11]; [21],0.9
same,remaining NAD,[12],98 nM (active)
same,luciferase signal,[13],56 AU (inactive)
CCCCC(=O)Oc1ccccc1C(=O)O,inhibition,[10],18.3% (inactive)
same,red/green cell ratio (normalised),[11],0.89 (inactive)
same,normalised cell number,[11]; [20],1.25
same,normalised cell number,[11]; [21],1.11
same,fold change,[14]; [22],0.935 (inactive)
same,fold change,[14]; [23],0.938
same,cell count,[14]; [24],5290
same,cell count,[14]; [25],5650
same,luciferase signal,[13],56 AU (inactive)
CO[C@H]1/C=C/O[C@@]2(C)Oc3c(C)c(O)c4c(O)c(c5c(nc6cc(C)ccn65)c4c3C2=O)NC(=O)/C(C)=C\C=C\[C@H](C)[C@H](O)[C@@H](C)C(O)[C@@H](C)[C@H](OC(C)=O)[C@@H]1C (some centres undefined),parasite load remaining,[9],51.2% (inactive)
same,viability,[9],113%
same,inhibition,[10],-0.37% (inactive)
same,red/green cell ratio (normalised),[11],1.15 (inactive)
same,normalised cell number,[11]; [20],1.21
same,normalised cell number,[11]; [21],1.39
same,fold change,[14]; [22],0.902 (inactive)
same,fold change,[14]; [23],2.53
same,cell count,[14]; [24],11500
same,cell count,[14]; [25],12700
CCC(C)CCCCC(=O)NC(CCN)C(=O)NC(C(=O)NC(CCN)C(=O)NC1CCNC(=O)C(C(C)O)NC(=O)C(CCN)NC(=O)C(CCN)NC(=O)C(CC(C)C)NC(=O)C(Cc2ccccc2)NC(=O)C(CCN)NC1=O)C(C)O (centres undefined) ({Octanoyl(6-Me)}-[Dab]T[Dab][Dab][Dab]FL[Dab][Dab]T; lactam 4-C; configuration not given here),inhibition,[1],15%
same,score,[2],0.73
same,rescue above control,[3],0
same,cytochrome c release ratio,[4],7.61
same,inhibition of aggregation,[5],70.5%
same,glutamate uptake change,[6],-11.7%
same,inclusion score,[7],2
same,aggregation suppression score,[8],0.739
same,parasite load remaining,[9],82.5% (inactive) and 41.4% (inactive)
same,viability,[9],77.7% and 91.4%
same,inhibition,[10],11% (inactive)
same,red/green cell ratio (normalised),[11],1.23 (inactive)
same,normalised cell number,[11]; [20],0.93
same,normalised cell number,[11]; [21],1.14
same,fold change,[14]; [22],0.886 (inactive)
same,fold change,[14]; [23],2.98
same,cell count,[14]; [24],11700
same,cell count,[14]; [25],13200
same,remaining NAD,[12],10 nM (inactive)
CN(C)CCC(c1ccc(Br)cc1)c1ccccn1 (centres undefined),period change,[15],0.005 h (inactive)
same,survival,[16],1.08 (inactive)
same,inhibition,[10],5% (inactive)
same,red/green cell ratio (normalised),[11],1.05 (inactive)
same,normalised cell number,[11]; [20],1.13
same,normalised cell number,[11]; [21],1.19
same,outcome,[17],inactive
same,z-score,"[18]; MELAS cybrid survival, CellTiter-Glo 48 h, stronger effect = higher value",-0.114 (inactive) and -0.273 (inactive) and -0.659 (inactive)
same,z-score,"[18]; Rieske KO mouse fibroblast survival, CellTiter-Glo 72 h",-0.476 and -0.248 and 0.132
same,remaining NAD,[12],10 nM (inactive)
same,luciferase signal,[13],48 AU (inactive)
same,z-score,[19],-0.18 (inactive) and -0.16 (inactive) and 0.035 (inactive)
Cn1nnnc1SCC1=C(C(=O)O)N2C(=O)C(NC(=O)C(OC=O)c3ccccc3)C2SC1 (centres undefined),inhibition,[1],20.1%
same,score,[2],1.46
same,rescue above control,[3],-9.96
same,cytochrome c release ratio,[4],1.54
same,inhibition of aggregation,[5],91.6%
same,glutamate uptake change,[6],-5.89%
same,inclusion score,[7],2
same,aggregation suppression score,[8],1.26
same,parasite load remaining,[9],85.6% (inactive) and 51.5% (inactive)
same,viability,[9],73.8% and 102%
same,inhibition,[10],0.99% (inactive)
same,red/green cell ratio (normalised),[11],0.82 (inactive)
same,normalised cell number,[11]; [20],1.29
same,normalised cell number,[11]; [21],1.06
same,fold change,[14]; [22],0.922 (inactive)
same,fold change,[14]; [23],2.94
same,cell count,[14]; [24],11600
same,cell count,[14]; [25],12600
